Reference: PubChem BioAssay AID1159580 (chemical genetic matrix, 2015)
Several values for one entry are separate records, joined by “and”; a condition that tells them apart may be missing. Equal values may be shown once. Hit rate of the full screen: of about 5,500 compounds, about 2,000 (36%) were called active. About 18% were inconclusive and are not listed. Cut-off read from the data, not from the text of the source: active = normalized growth mostly below about 0.91 (no sharp cut-off); inconclusive = no clear call, values can overlap the other calls; inactive = mostly above about 0.92. The list shows a part of the results.

Assay: chemical genetic growth profiling, strain panel (AID 1159580);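 note: tested at 20 µM; growth read once vehicle control cultures reached saturation at 30 °C; 1 = growth at the plate median or of vehicle wells; lower values mean less growth of the strain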
Settings: S. cerevisiae deletion strains, growth OD

Measured: normalized growth

CCCCCCCCCCCCCCCC[N+](C)(C)C
active: locus YAL013W, strain DEP1, active compounds read low 0.0576 | locus YAL021C, strain ccr4, active compounds read low 0.0584 | locus YAL026C, strain drs2, active compounds read low 0.0563 | locus YAL030W, strain snc1, active compounds read low 0.0653 | locus YBL061C, strain skt5, active compounds read low 0.057 | locus YBR009C, strain hhf1, active compounds read low 0.06 | locus YBR021W, strain FUR4, active compounds read low 0.123 | locus YBR023C, strain chs3, active compounds read low 0.0601 | locus YBR171W, strain sec66, active compounds read low 0.0733 | locus YBR229C, strain ROT2, active compounds read low 0.0267 | locus YBR231C, strain swc5, active compounds read low 0.0573 | locus YBR279W, strain paf1, active compounds read low 0.0573 | locus YCL011C, strain gbp2, active compounds read low 0.055 | locus YCL016C, strain dcc1, active compounds read low 0.0605 | locus YCL029C, strain bik1, active compounds read low 0.0609 | locus YCL061C, strain MRC1, active compounds read low 0.0602 | locus YCL069W, strain vba3, active compounds read low 0.0611 | locus YCR088W, strain abp1, active compounds read low 0.0586 | locus YDL005C, strain med2, active compounds read low 0.0729 | locus YDL035C, strain GPR1, active compounds read low 0.0499 | locus YDL040C, strain nat1, active compounds read low 0.0563 | locus YDL074C, strain BRE1, active compounds read low 0.0802 | locus YDL101C, strain DUN1, active compounds read low 0.0512 | locus YDL134C, strain PPH21, active compounds read low 0.0552 | locus YDL185W, strain tfp1, active compounds read low 0.0826 | locus YDL192W, strain arf1, active compounds read low 0.0605 | locus YDR001C, strain nth1, active compounds read low 0.0561 | locus YDR069C, strain doa4, active compounds read low 0.0578 | locus YDR101C, strain arx1, active compounds read low 0.0591 | locus YDR137W, strain rgp1, active compounds read low 0.0808 | locus YDR150W, strain NUM1, active compounds read low 0.0572 | locus YDR159W, strain sac3, active compounds read low 0.0724 | locus YDR162C, strain NBP2, active compounds read low 0.0544 | locus YDR195W, strain ref2 0.0903 | locus YDR297W, strain sur2, active compounds read low 0.0606 | locus YDR318W, strain mcm21, active compounds read low 0.0624 | locus YDR334W, strain swr1, active compounds read low 0.0599 | locus YDR335W, strain msn5, active compounds read low 0.0601 | locus YDR388W, active compounds read low 0.0556 | locus YDR392W, strain spt3, active compounds read low 0.0767 | locus YDR502C, strain sam2, active compounds read low 0.0598 | locus YEL003W, strain gim4, active compounds read low 0.0527 | locus YEL037C, strain rad23, active compounds read low 0.0584 | locus YEL061C, strain CIN8 (second series), active compounds read low 0.0593 | locus YEL061C, strain CIN8, active compounds read low 0.0474 | locus YER015W, strain faa2, active compounds read low 0.0592 | locus YER016W, strain bim1, active compounds read low 0.0587 | locus YER110C, active compounds read low 0.0715 | locus YER111C, strain swi4, active compounds read low 0.0703 | locus YER155C, strain BEM2 (second series), active compounds read low 0.0841 | locus YER155C, strain BEM2, active compounds read low 0.0716 | locus YER167W, strain BCK2, active compounds read low 0.0534 | locus YFR010W, strain ubp6, active compounds read low 0.0598 | locus YGL078C, strain dbp3, active compounds read low 0.0583 | locus YGL086W, strain mad1, active compounds read low 0.055 | locus YGL167C, strain pmr1, active compounds read low 0.0703 | locus YGL173C, strain kem1, active compounds read low 0.0795 | locus YGL227W, strain vid30, active compounds read low 0.0598 | locus YGL240W, strain doc1, active compounds read low 0.0655 | locus YGL248W, strain PDE1, active compounds read low 0.0448 | locus YGL253W, strain hxk2, active compounds read low 0.0528 | locus YGR078C, strain PAC10, active compounds read low 0.0545 | locus YGR135W, strain pre9, active compounds read low 0.0674 | locus YGR229C, strain SMI1, active compounds read low 0.0636 | locus YGR252W, strain gcn5, active compounds read low 0.153 | locus YHR013C, strain ard1, active compounds read low 0.0817 | locus YHR027C, strain rpn1, active compounds read low 0.0592 | locus YHR030C, strain SLT2, active compounds read low 0.0556 and 0.0924 | locus YHR079C, strain IRE1 (second series), active compounds read low 0.0564 | locus YHR079C, strain IRE1, active compounds read low 0.0965 | locus YHR094C, strain hxt1, active compounds read low 0.0577 | locus YHR129C, strain ARP1, active compounds read low 0.0524 | locus YHR142W, strain chs7, active compounds read low 0.062 | locus YHR200W, strain rpn10, active compounds read low 0.0595 | locus YIL066C, strain RNR3, active compounds read low 0.0478 | locus YIL073C, strain SPO22, active compounds read low 0.0966 | locus YIL125W, strain kgd1, active compounds read low 0.0641 | locus YIR030C, strain dcg1, active compounds read low 0.0583 | locus YJL092W, strain hpr5, active compounds read low 0.0559 | locus YJL095W, strain BCK1 (second series), active compounds read low 0.0547 | locus YJL095W, strain BCK1, active compounds read low 0.049 and 0.0904 | locus YJL115W, strain asf1, active compounds read low 0.0708 | locus YJL129C, strain trk1, active compounds read low 0.0757 | locus YJL134W, strain LCB3, active compounds read low 0.0478 | locus YJL154C, strain vps35, active compounds read low 0.0607 | locus YJL164C, strain tpk1, active compounds read low 0.0535 | locus YJL166W, strain qcr8, active compounds read low 0.0568 | locus YJL168C, strain set2, active compounds read low 0.0569 | locus YJL187C, strain SWE1 (second series), active compounds read low 0.0409 | locus YJL187C, strain SWE1, active compounds read low 0.0593 | locus YJR043C, strain POL32, active compounds read low 0.0614 | locus YJR066W, strain TOR1, active compounds read low -0.00145
